From PubChem BioAssay (NCI)
The panel holds about 83,000 compounds, 20% with a hit somewhere; the sample as a whole holds those more often.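 How to read the values: 0–100, growth inhibition (40 = 60% inhibited); 0, no net growth; -100 to 0, cell death (-40 = 40% of starting cells died; -100 = all dead).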 A number with no mark means an inactive call. Activity calls are given as the source filed them. Rule for the calls: active = growth percent below 10; inactive = the rest.

Legend:
Test in all cases: NCI-60 one-dose screen, 48 h (100 = growth as untreated, 0 = no growth, -100 = all killed)
SK-MEL-2 melanoma = conditions: 10 µM unless noted
EKVX NSCLC = conditions: 10 µM unless noted
SN12C renal = conditions: 10 µM unless noted
UO-31 renal = conditions: 10 µM unless noted
TK-10 renal = conditions: 10 µM unless noted
ACHN renal = conditions: 10 µM unless noted
CAKI-1 renal = conditions: 10 µM unless noted
A498 renal = conditions: 10 µM unless noted
CCRF-CEM leukemia = conditions: 10 µM unless noted
MOLT-4 leukemia = conditions: 10 µM unless noted
SR leukemia = conditions: 10 µM unless noted
RPMI-8226 leukemia = conditions: 10 µM unless noted
OVCAR-8 ovarian = conditions: 10 µM unless noted
OVCAR-5 ovarian = conditions: 10 µM unless noted
OVCAR-4 ovarian = conditions: 10 µM
SK-OV-3 ovarian = conditions: 10 µM unless noted
IGROV1 ovarian = conditions: 10 µM unless noted
OVCAR-3 ovarian = conditions: 10 µM unless noted
HS 578T breast = conditions: 10 µM unless noted
NCI/ADR-RES ovarian = conditions: 10 µM unless noted

**Q.** What does the source list for O=C(Nc1ccc(Nc2ccncc2)cc1)c1ccc([N+](=O)[O-])cc1?
**A.** growth (SK-MEL-2 melanoma): 94.8%; growth (EKVX NSCLC): 69.9%; growth (SN12C renal): 72.9%; growth (UO-31 renal): 55.6%; growth (TK-10 renal): 90.4%; growth (ACHN renal): 80.4%; growth (CAKI-1 renal): 52.6%; growth (A498 renal): 76%; growth (CCRF-CEM leukemia): 1.05% (active); growth (MOLT-4 leukemia): 6.48% (active); growth (SR leukemia): -45.3% (active); growth (RPMI-8226 leukemia): 22.8%; growth (OVCAR-8 ovarian): 61%; growth (OVCAR-5 ovarian): 101%; growth (OVCAR-4 ovarian): 67.3%; growth (SK-OV-3 ovarian): 88.6%; growth (IGROV1 ovarian): 85.4%; growth (OVCAR-3 ovarian): 60.4%; growth (HS 578T breast): 95.4%; growth (NCI/ADR-RES ovarian): 92%

**Q.** How did the growth (SK-MEL-2 melanoma) turn out when COc1ccc(C2NC(=O)C(C#N)c3c2sc2c(F)cccc32)cc1 (stereo unspecified) was run?
**A.** 60%

**Q.** What about the growth (EKVX NSCLC) of the same compound?
**A.** 62.8%

**Q.** What about the growth (SN12C renal) of the same compound?
**A.** 61.5%

**Q.** And the growth (UO-31 renal)?
**A.** 36.8%

**Q.** And the growth (TK-10 renal)?
**A.** 113%

**Q.** And the growth (ACHN renal)?
**A.** 43.6%

**Q.** And the growth (CAKI-1 renal)?
**A.** 40%

**Q.** What about the growth (A498 renal) of the same compound?
**A.** 32.2%

**Q.** And the growth (CCRF-CEM leukemia)?
**A.** 44%

**Q.** And the growth (MOLT-4 leukemia)?
**A.** 49.1%

**Q.** What about the growth (SR leukemia) of the same compound?
**A.** 22.2%

**Q.** And the growth (RPMI-8226 leukemia)?
**A.** 63.2%

**Q.** And the growth (OVCAR-8 ovarian)?
**A.** 69.8%

**Q.** And the growth (OVCAR-5 ovarian)?
**A.** 85.6%

**Q.** And the growth (OVCAR-4 ovarian)?
**A.** 71.4%

**Q.** And the growth (SK-OV-3 ovarian)?
**A.** 63.2%

**Q.** And the growth (IGROV1 ovarian)?
**A.** 41.1%

**Q.** And the growth (OVCAR-3 ovarian)?
**A.** 0.617% (active)

**Q.** What about the growth (NCI/ADR-RES ovarian) of the same compound?
**A.** 27.3%

**Q.** With O=C1NC(=O)C(Cc2ccccc2)(Cc2ccccc2)N1 as the compound, how does the growth (SK-MEL-2 melanoma) read?
**A.** 102%

**Q.** What about the growth (EKVX NSCLC) of the same compound?
**A.** 101%

**Q.** What about the growth (SN12C renal) of the same compound?
**A.** 97.9%

**Q.** What about the growth (UO-31 renal) of the same compound?
**A.** 93.6%

**Q.** And the growth (TK-10 renal)?
**A.** 89.4%

**Q.** And the growth (ACHN renal)?
**A.** 109%

**Q.** And the growth (CAKI-1 renal)?
**A.** 92.1%

**Q.** What about the growth (A498 renal) of the same compound?
**A.** 102%

**Q.** What about the growth (CCRF-CEM leukemia) of the same compound?
**A.** 92.4%

**Q.** And the growth (MOLT-4 leukemia)?
**A.** 90.5%

**Q.** What about the growth (SR leukemia) of the same compound?
**A.** 104%

**Q.** And the growth (RPMI-8226 leukemia)?
**A.** 91%

**Q.** And the growth (OVCAR-8 ovarian)?
**A.** 104%

**Q.** What about the growth (OVCAR-5 ovarian) of the same compound?
**A.** 110%

**Q.** What about the growth (OVCAR-4 ovarian) of the same compound?
**A.** 91.2%

**Q.** And the growth (SK-OV-3 ovarian)?
**A.** 98.1%

**Q.** And the growth (IGROV1 ovarian)?
**A.** 115%

**Q.** What about the growth (OVCAR-3 ovarian) of the same compound?
**A.** 98.9%

**Q.** What about the growth (HS 578T breast) of the same compound?
**A.** 111%

**Q.** What about the growth (NCI/ADR-RES ovarian) of the same compound?
**A.** 101%

**Q.** What does the source list for Cc1ccc2c(c1)/C(=N\N=C/c1cn(C(C)C)c3ccccc13)C(=O)N2?
**A.** growth (SK-MEL-2 melanoma): 81.2%; growth (EKVX NSCLC): 61.9%; growth (SN12C renal): 56.4%; growth (UO-31 renal): 57.8%; growth (TK-10 renal): 81.4%; growth (ACHN renal): 55.4%; growth (CAKI-1 renal): 64.4%; growth (A498 renal): 86.1%; growth (CCRF-CEM leukemia): 6.69% (active); growth (MOLT-4 leukemia): -10% (active); growth (SR leukemia): -9.77% (active); growth (RPMI-8226 leukemia): 0.866% (active); growth (OVCAR-8 ovarian): 54.5%; growth (OVCAR-5 ovarian): 70.2%; growth (OVCAR-4 ovarian): 37.7%; growth (SK-OV-3 ovarian): 89.2%; growth (IGROV1 ovarian): 48.1%; growth (OVCAR-3 ovarian): -2.36% (active); growth (HS 578T breast): 73.9%; growth (NCI/ADR-RES ovarian): 79%

**Q.** What does the source list for Cc1nc(-c2ccccc2)sc1CC#N?
**A.** growth (SK-MEL-2 melanoma): 112%; growth (EKVX NSCLC): 101%; growth (SN12C renal): 103%; growth (UO-31 renal): 106%; growth (TK-10 renal): 79.4%; growth (ACHN renal): 102%; growth (CAKI-1 renal): 97.6%; growth (A498 renal): 85.6%; growth (CCRF-CEM leukemia): 102%; growth (MOLT-4 leukemia): 93.5%; growth (SR leukemia): 91.6%; growth (RPMI-8226 leukemia): 109%; growth (OVCAR-8 ovarian): 108%; growth (OVCAR-5 ovarian): 105%; growth (OVCAR-4 ovarian): 113%; growth (SK-OV-3 ovarian): 108%; growth (IGROV1 ovarian): 102%; growth (OVCAR-3 ovarian): 116%; growth (NCI/ADR-RES ovarian): 109%

**Q.** How did the growth (SK-MEL-2 melanoma) turn out when O=[N+]([O-])c1cccc(/C=C/c2ccc3ccccc3n2)c1 was run?
**A.** 68%

**Q.** And the growth (EKVX NSCLC)?
**A.** 79.8%

**Q.** What about the growth (SN12C renal) of the same compound?
**A.** 83%

**Q.** And the growth (UO-31 renal)?
**A.** 76.6%

**Q.** What about the growth (TK-10 renal) of the same compound?
**A.** 64.4%

**Q.** And the growth (ACHN renal)?
**A.** 53%

**Q.** And the growth (CAKI-1 renal)?
**A.** 78.3%

**Q.** And the growth (A498 renal)?
**A.** 125%

**Q.** What about the growth (CCRF-CEM leukemia) of the same compound?
**A.** 82.1%

**Q.** And the growth (MOLT-4 leukemia)?
**A.** 75.3%

**Q.** What about the growth (SR leukemia) of the same compound?
**A.** 78.2%

**Q.** What about the growth (RPMI-8226 leukemia) of the same compound?
**A.** 90.7%

**Q.** And the growth (OVCAR-8 ovarian)?
**A.** 57.1%

**Q.** What about the growth (OVCAR-5 ovarian) of the same compound?
**A.** 130%

**Q.** What about the growth (OVCAR-4 ovarian) of the same compound?
**A.** 38.9%

**Q.** And the growth (SK-OV-3 ovarian)?
**A.** 70.8%

**Q.** What about the growth (IGROV1 ovarian) of the same compound?
**A.** 79.9%

**Q.** What about the growth (OVCAR-3 ovarian) of the same compound?
**A.** 88.5%

**Q.** What about the growth (NCI/ADR-RES ovarian) of the same compound?
**A.** 71.2%

**Q.** O=C1/C(=C/c2cccc(OCc3ccccc3)c2)Oc2cc(OCCN3CCCCC3)ccc21 was tested. Which growth (SK-MEL-2 melanoma) did it give?
**A.** 134%

**Q.** And the growth (EKVX NSCLC)?
**A.** 87.6%

**Q.** And the growth (SN12C renal)?
**A.** 81.9%

**Q.** What about the growth (UO-31 renal) of the same compound?
**A.** 65.1%

**Q.** What about the growth (TK-10 renal) of the same compound?
**A.** 118%

**Q.** And the growth (ACHN renal)?
**A.** 97.6%

**Q.** What about the growth (CAKI-1 renal) of the same compound?
**A.** 84.4%

**Q.** And the growth (A498 renal)?
**A.** 81.7%

**Q.** And the growth (CCRF-CEM leukemia)?
**A.** 53.8%

**Q.** What about the growth (MOLT-4 leukemia) of the same compound?
**A.** 82.4%

**Q.** And the growth (SR leukemia)?
**A.** -20.5% (active)

**Q.** What about the growth (RPMI-8226 leukemia) of the same compound?
**A.** 20.8%

**Q.** What about the growth (OVCAR-8 ovarian) of the same compound?
**A.** 92%

**Q.** What about the growth (OVCAR-5 ovarian) of the same compound?
**A.** 81.4%

**Q.** And the growth (OVCAR-4 ovarian)?
**A.** 86.2%

**Q.** What about the growth (SK-OV-3 ovarian) of the same compound?
**A.** 121%

**Q.** What about the growth (IGROV1 ovarian) of the same compound?
**A.** 71.5%

**Q.** What about the growth (OVCAR-3 ovarian) of the same compound?
**A.** 86.3%

**Q.** And the growth (NCI/ADR-RES ovarian)?
**A.** 82.7%

**Q.** Which growth (SK-MEL-2 melanoma) does the source give for COc1cc(-c2nc(SCCC(C)C)nc(Nc3ccccc3)c2C#N)cc(OC)c1OC here?
**A.** 103%

**Q.** What about the growth (EKVX NSCLC) of the same compound?
**A.** 100%

**Q.** And the growth (SN12C renal)?
**A.** 89.5%

**Q.** And the growth (UO-31 renal)?
**A.** 68.4%

**Q.** And the growth (TK-10 renal)?
**A.** 110%

**Q.** And the growth (ACHN renal)?
**A.** 94%

**Q.** And the growth (CAKI-1 renal)?
**A.** 72.4%

**Q.** And the growth (A498 renal)?
**A.** 69.9%

**Q.** What about the growth (CCRF-CEM leukemia) of the same compound?
**A.** 88.6%

**Q.** And the growth (MOLT-4 leukemia)?
**A.** 84.3%

**Q.** And the growth (SR leukemia)?
**A.** 79.8%

**Q.** What about the growth (RPMI-8226 leukemia) of the same compound?
**A.** 92.2%

**Q.** What about the growth (OVCAR-8 ovarian) of the same compound?
**A.** 97.7%

**Q.** And the growth (OVCAR-5 ovarian)?
**A.** 99.4%

**Q.** What about the growth (OVCAR-4 ovarian) of the same compound?
**A.** 88.3%

**Q.** And the growth (SK-OV-3 ovarian)?
**A.** 107%

**Q.** And the growth (IGROV1 ovarian)?
**A.** 100%

**Q.** And the growth (OVCAR-3 ovarian)?
**A.** 103%

**Q.** And the growth (HS 578T breast)?
**A.** -8.69% (active)

**Q.** What about the growth (NCI/ADR-RES ovarian) of the same compound?
**A.** 95.5%
